# In PubChem BioAssay AID1851 (National Center for Advancing Translational Sciences (NCATS), 2009):
# In all, about 16,000 compounds went through this assay and about 2,600 (16%) were called active. About 20% were inconclusive and are not listed. Calls follow the shape of the dose curve; as a rule, active = well fitted curve in the direction sought with a large enough effect; inconclusive = small, poorly fitted or top-dose-only effect, or effect the other way; inactive = no such curve, though single readings can be large or run the other way. Not all results are given here.
# Molecular target: Cytochrome P450 2D6 (Homo sapiens) (UniProt P10635)
# Experiment: Cytochrome panel assay with activity outcomes
# Details: recombinant CYP, pro-luciferin dealkylation, luminescence, p450-cyp2d6; series mostly up to 57.1 µM; activity, negative = inhibition: at the top concentration
# Procedure: The P450 gene superfamily is involved in the metabolism and clearance of xenobiotics. This assay used various human CYP P450 isozymes to measure the dealkylation of various pro-luciferin substrates to luciferin. The luciferin is then measured by luminescence after the addition of a luciferase detection reagent. Pro-luciferin substrate concentration in the assay was equal to its KM for its CYP P450 isozyme. Inhibitors and some substrates limit the production of luciferin, and decrease measured luminescence.
# NCGC Assay Protocol Summary:
# 1, Reagent, 2 uL, Isozyme and Pro-Luciferin
# 2, Library compounds, 23 nl, 40 uM to 0.24 nM dilution series
# 3, Controls, 23 nl, Isozyme specific inhibitor
# 4, Reagent, 2 uL, NADPH regeneration solution
# 5, Incubation time, 60 min, Isozyme specific temperature
# 6, Reagent, 4ul, Detection reagent
# 7, Incubation time, 20 min, Isozyme specific temperature
# 8, Detection, 1 sec, ViewLux luminescent read
# The luciferase-based P450-GloTM Screening Systems were obtained from Promega (Madison, WI) for CYP 1A2 (V9770), CYP 2C9 (V9790), CYP2 C19 (V9880), CYP 2D6 (V9890), and CYP 3A4 Luciferin-PPXE (V9910) and were adapted for 1,536-well microplates and an automated protocol. The control compounds furafylline for 1A2 (F124), sulfaphenazole for CYP 2C9 (S0758), ketoconazole for CYP 2C19 (K1003), quinidine for 2D6 (Q3625), and ketoconazole for 3A4 (K1003) were purchased from Sigma Aldrich (St. Louis, MO). Recombinant P450 enzymes were obtained from baculovirus constructs expressed in insect cells (BD/Gentest).
# Medium-binding white solid Kalypsys plates used. Mixtures kept on ice. 1A2: 10 nM 1A2, 100 uM Luc-ME, 100 mM KPO4; 2C9: 10 nM 2C9, 100 uM Luc-H, 25 mM KPO4; 2C19: 5 nM 2C19, 10 uM Luc-H EGE, 50 mM KPO4; 2D6: 5 nM 2D6, 30 uM Luc-ME EGE, 100 mM KPO4; 3A4: 10 nM, 25 uM Luc-PPXE. All amounts are reflected in their final concentration, working concentration is 2x.
# NADPH regeneration solution: 1.3 mM NADP+, 3.3 mM glucose-6-phosphate, 3.3 mM MgCl2, 0.4 U/mL glucose-6-phosphate dehydrogenase for all isozymes, 200 mM KPO4 for 3A4. Mixture prepared at RT but kept on ice during automated run.
# RT incubation in auxilliary plate hotel for 1A2, 2D6, and 3A4; 37C for 2C9 and 2C19.
# Keywords: P450, CYP1A2, CYP2C19, CYP2C9, CYP2D6, CYP3A4, Luciferase, MLSMR, MLSCN, NIH Roadmap, qHTS, NCGC
# % is scaled to controls: 0 for no effect and ±100 for the full control effect.
# Chain of Cytochrome P450 2D6 (Homo sapiens) (P10635 whole entry, looked up): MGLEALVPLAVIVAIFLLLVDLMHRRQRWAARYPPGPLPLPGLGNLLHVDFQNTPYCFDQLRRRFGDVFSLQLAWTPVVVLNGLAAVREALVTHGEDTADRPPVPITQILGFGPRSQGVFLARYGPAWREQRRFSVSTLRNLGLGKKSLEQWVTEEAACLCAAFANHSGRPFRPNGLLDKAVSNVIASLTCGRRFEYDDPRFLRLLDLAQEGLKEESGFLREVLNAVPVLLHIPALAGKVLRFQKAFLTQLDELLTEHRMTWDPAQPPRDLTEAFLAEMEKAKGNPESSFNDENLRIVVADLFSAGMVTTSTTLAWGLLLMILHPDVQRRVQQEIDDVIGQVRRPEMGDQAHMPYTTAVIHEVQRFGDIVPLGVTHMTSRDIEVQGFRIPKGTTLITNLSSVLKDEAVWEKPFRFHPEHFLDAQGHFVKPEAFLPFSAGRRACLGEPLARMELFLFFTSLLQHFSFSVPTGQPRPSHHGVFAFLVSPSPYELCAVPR
Compound,"activity, negative = inhibition",AC50
O=C(Nc1ccc(-c2cc3ccccc3oc2=O)c(Cl)c1)c1cccnc1,7.04% (inactive),
CS(=O)(=O)Nc1cccc(-c2nc(NCc3cccnc3)c3ccccc3n2)c1,,20 µM (active)
COC(=O)c1cc(=O)n(C2CC2)c(=NC2CC2)s1,-4.17% (inactive),
O=C(O)c1cccc(CN2CCCCC2)c1,,1 µM (active)
COc1ccc(N2CCN(C(=N)/C(C(C)=O)=C(\C)O)CC2)cc1,-2.81% (inactive),
CC(C)(C)c1nc(SCC(=O)Nc2ccc3c(c2)OCCO3)c2ccccc2n1,-16.2% (inactive),
Fc1cccc(Cl)c1CSc1ncn[nH]1,7.01% (inactive),
O=c1c(-c2cc(F)cc(F)c2)nc2cncnc2n1C1CC1,-7.27% (inactive),
Cc1[nH]n(C(C)(C)C)c(=O)c1Sc1ccc(Cl)cc1,-25.3% (inactive),
COc1cc(/C=C2\SC(=S)N(Nc3ccccc3)C2=O)cc(OC)c1OC,-10.3% (inactive),
COCCn1c(=O)c(C)nc2cnc(N(C)C)nc21,4.47% (inactive),
Oc1ccc(Cn2cc[nH]c2=S)cc1,-3.56% (inactive),
CN1CCc2c(c3ccccc3n2Cc2ccccc2)C1,,3.16 µM (active)
Cc1cc(C)nc(SCC(=O)Nc2ccccc2[N+](=O)[O-])n1,-7.04% (inactive),
CCN(CCCNC(=O)C1CCN(S(=O)(=O)CC)CC1)c1cccc(C)c1,,25.1 µM (active)
Cc1cccc(/C=N\Nc2cn[nH]c(=O)c2Cl)c1,-13% (inactive),
Cn1cccc1C(=O)N1CCC2(CC1)CCN(c1ccccc1)CC2,9.63% (inactive),
O=C(CCc1ccccc1)NNC(=O)c1ccco1,21.7% (inactive),
COc1ccc(-n2c(CNc3ccc(C)cc3)nnc2SCC(=O)Nc2nc(-c3ccccc3)cs2)cc1,-1.16% (inactive),
O=C(N/N=C\c1cn(-c2ccccc2)nc1-c1ccccc1)c1ccc2c(c1)OCO2,-17.7% (inactive),
COc1cc(N)c(Cl)cc1C(=O)OCCCN1CCCCC1,,0.126 µM (active)
COCC(=O)N1CCN(c2ccc([N+](=O)[O-])cc2)CC1,13.8% (inactive),
COc1nc(Cl)nc(Cl)c1Cl (tested in a mixture with another compound),10.4% [at 11.4 µM] (inactive),
CCC(C)NC(=O)C1CCN(C(=O)c2ccccc2)CC1 (stereo unspecified),19.5% (inactive),
COCC(=O)N1CCC2(CCCN(C(=O)Nc3ccc(OC)cc3)C2)CC1,7.58% (inactive),
CCOC(=O)c1nn(-c2ccccc2)c(-c2ccccc2)c1C(=O)c1ccccc1,-17.8% (inactive),

Compound,"activity, negative = inhibition",AC50
COc1ccc(/C=N/NC(=O)c2ccccc2)cc1CN1CCN(c2ccc(F)cc2)CC1,,25.1 µM (active)
CCN(C(=O)c1cnc(N2CCN(c3ncccn3)CC2)c2ccccc12)c1cccc(Cl)c1,,10 µM (active)
CC(C)CC(=O)O/N=C1\C(=O)N(c2ccccc2)c2ccccc21,0.275% (inactive),
O=C(OCCN1CCCCC1)c1c[nH]c2ccccc12,4.62% (inactive),
CCOc1ccc(-n2cc(C(=O)NCc3ccco3)c3cc(OC)c(OC)cc3c2=O)cc1,5.46% (inactive),
COc1ccc(CCNC(=O)c2nnn(CC(=O)Nc3ccccc3C)c2N)cc1OC,-23.3% (inactive),
COc1ccccc1CN1CC[C@@]2(CCCN(C(C)=O)C2)C1,,3.16 µM (active)
CCCS(=O)(=O)N1CCCC(C(=O)NCCN2CCC(Cc3ccccc3)CC2)C1 (stereo unspecified),,0.501 µM (active)
COC(=O)c1sccc1NC(=O)c1cc(-c2ccc(C)cc2C)nc2ccccc12,2.41% (inactive),
Cc1ccc(NC(=O)/C(=C\c2ccc([N+](=O)[O-])cc2)NC(=O)c2ccccc2)cc1,-28.6% (inactive),
CCC(=O)N(Cc1ccco1)c1nc(-c2ccccc2)cs1,-25% (inactive),
Cc1cccc(NC(=O)C2(c3ccc([N+](=O)[O-])cc3)CCCC2)c1,-29.8% (inactive),
c1ccn(-c2ccc(N3CCOCC3)cc2)c1,-19.4% (inactive),
Cc1cccc(-c2n[nH]c([N+](=O)[O-])n2)c1,-6.53% (inactive),
O=C(Cn1c(C(F)(F)F)nc2ccccc21)c1ccc(F)cc1,-10.1% (inactive),
CN(C)c1nc(N)c(C(=O)N=C(N)N)nc1Cl,-8.15% (inactive),
O=S(=O)(c1ccccc1)c1cnn2c(C(F)(F)F)cc(-c3ccc(F)cc3)nc12,-27.4% (inactive),
Nc1nc2c(c(=O)[nH]1)CN(c1ccc(S(N)(=O)=O)cc1)CN2,-2.27% [at 11.4 µM] (inactive),
CN1CCCC1CCNC1C2CC3CC(C2)CC1C3 (stereo unspecified),-4.6% (inactive),
Cc1nnc(SCC(=O)NCC2CCCCC2)n(N)c1=O,-11.6% (inactive),
CCCCC(=O)NC(=S)Nc1cccc(NC(=O)CC)c1,-10.2% (inactive),
O=C(c1csnn1)N1CCC[C@@]2(CCN(Cc3nccs3)C2)C1,,5.01 µM (active)
O=C(Nc1cccnc1)C1COc2ccccc2O1 (stereo unspecified),-8.2% (inactive),
COc1cc(C(=O)N2CCN(C(=O)c3ccccc3)CC2)cc(OC)c1OC,-0.531% (inactive),
COc1cccc(Cn2c(=O)c(-c3ccccc3)nc3cnc(N(C)C)nc32)c1,-12.2% (inactive),
